Laboratory results from PubChem BioAssay (NCI).
Compounds without any hit were thinned out: in the full panel of roughly 83,000, 20% have a hit.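 The endpoint reported here, percent growth, reads 100 for growth as untreated, 0 for no net growth and -100 for all cells dead.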 Active and inactive are the calls of the source. How the source made its calls: active means growth percent below 10; inactive means the rest.

Tests used:
Assay in all cases: NCI-60 one-dose screen, 48 h (100 = growth as untreated, 0 = no growth, -100 = all killed)
Conditions in all cases: 10 µM unless noted
[1] = test system: HCT-15 colon
[2] = test system: HT29 colon
[3] = test system: SNB-75 CNS
[4] = test system: SNB-19 CNS
[5] = test system: U251 CNS
[6] = test system: PC-3 prostate
[7] = test system: SK-MEL-5 melanoma
[8] = test system: UACC-62 melanoma
[9] = test system: LOX IMVI melanoma
[10] = test system: SK-MEL-28 melanoma
[11] = test system: SK-MEL-2 melanoma
[12] = test system: EKVX NSCLC
[13] = test system: SN12C renal
[14] = test system: UO-31 renal
[15] = test system: TK-10 renal
[16] = test system: ACHN renal
[17] = test system: CAKI-1 renal
[18] = test system: A498 renal
[19] = test system: CCRF-CEM leukemia
[20] = test system: MOLT-4 leukemia

Measured: growth

Fc1ccc(NC(c2ccc(F)cc2)C2CCN(CCCCc3ccccc3)CC2)cc1 (stereo not given)
active: [2] 3.89% | [7] -3.5% | [19] 8.3% | [20] 4.36%
inactive: [1] 29.3% | [3] 63.4% | [4] 50% | [5] 16.6% | [6] 35% | [8] 26% | [9] 11.3% | [10] 60.1% | [11] 69.6% | [12] 52.9% | [13] 29% | [14] 38.8% | [15] 49% | [16] 53.8% | [17] 49.1% | [18] 17.2%

Nc1c(C(=O)Nc2ccncc2)sc2nc3c(cc12)CCCCCCCC3
active: [1] -82.2% | [2] -92.6% | [3] -96.2% | [4] -77.1% | [5] -89.2% | [6] -18.9% | [7] -96.1% | [8] -94.9% | [9] -84.7% | [10] -91.4% | [11] -86.7% | [12] -31.2% | [13] -65.1% | [14] -95% | [15] -75.6% | [16] -98.8% | [17] -94.8% | [18] -9% | [19] -37.9% | [20] -40.6%

Cc1[nH]c(C(=O)Nc2nc3ccc(NC(=O)CCN)cc3s2)c(Cl)c1Cl
inactive: [1] 83.2% | [2] 88.9% | [3] 81.6% | [4] 78.6% | [5] 47.1% | [6] 65.5% | [7] 83.8% | [8] 44.4% | [9] 19.7% | [10] 97.8% | [11] 96.4% | [12] 76.3% | [13] 65.4% | [14] 80.4% | [15] 113% | [16] 43.2% | [17] 31.5% | [18] 65.3% | [19] 15.3% | [20] 12.9%

COc1ccc(-c2ccc(-c3ccc(C(=N)N)cn3)s2)cc1Cl
active: [1] -72.5% | [2] -52.6% | [3] -98.4% | [4] -73.9% | [5] -62.2% | [6] -80.9% | [7] -48.4% | [8] -92.3% | [9] -84.5% | [10] -86.6% | [11] -54% | [12] -58.4% | [13] -81% | [14] -89.9% | [15] -73.1% | [16] -98.2% | [17] -98.4% | [19] -36.1% | [20] -31.5%
inactive: [18] 99%

COC(=O)c1nc(-c2ccc(C)cc2)oc1S(=O)(=O)c1ccc(Cl)cc1
active: [19] -15.8% | [20] -21%
inactive: [1] 73.5% | [2] 102% | [3] 100% | [4] 96.4% | [5] 93.4% | [6] 97% | [7] 96.5% | [8] 90.4% | [9] 42.3% | [10] 99% | [11] 102% | [12] 108% | [13] 83.6% | [14] 75.1% | [15] 93.5% | [16] 80.4% | [17] 95% | [18] 113%

CCN1C(=O)/C(=c2\sc3n(c2=O)C2C(NN=3)N(CC)C(=O)N2CC)c2ccccc21 (stereo not given)
inactive: [1] 19.3% | [2] 13% | [4] 42% | [5] 32.3% | [6] 26.3% | [7] 12.7% | [8] 32.9% | [9] 33% | [10] 54.2% | [11] 60.1% | [12] 65% | [13] 29.1% | [14] 51.2% | [15] 76.6% | [16] 38.5% | [17] 45.7% | [19] 25.7% | [20] 26.6%
active: [3] 5.72% | [18] -25.4%

CCC(=C(c1ccc(OCCCN(C)C)cc1)c1ccc(OCCCN(C)C)cc1)c1ccc(Cl)cc1
active: [1] -83.3% | [2] -74.5% | [3] -96.6% | [4] -88.3% | [5] -83.4% | [6] -66.2% | [7] -96.3% | [8] -80% | [9] -84.3% | [10] -89.8% | [11] -72.1% | [12] -86.8% | [13] -94.1% | [14] -93.6% | [15] -85.2% | [16] -95.8% | [17] -96.1% | [18] -86.3% | [19] -67.9% | [20] -61.9%
